# PubChem BioAssay (NCATS)
# The source made the active and inactive calls. Calls come from the whole dose curve.
# Tests used:
# Assay in all cases: Confirmatory Screen for Target Class Profiling of Small Molecule Inhibitors of Methyltransferases (AID 1745852); for activity change, negative = inhibition: % is set by controls: 0 for no effect and ±100 for the full control effect
# [1] = biological target: Catechol O-methyltransferase (Homo sapiens) (UniProt P21964); settings: MTase-Glo luminescence, SAH detection, recombinant enzyme; measured here: COMT max response; stronger effect = lower value
# [2] = biological target: Guanidinoacetate N-methyltransferase (Homo sapiens) (UniProt Q14353); settings: MTase-Glo luminescence, SAH detection, recombinant enzyme; activity change, negative = inhibition: at 57.3 µM (top of the series) unless noted; series mostly up to 57.3 µM
# [3] = biological target: Nicotinamide N-methyltransferase (Homo sapiens) (UniProt P40261); settings: MTase-Glo luminescence, SAH detection, recombinant enzyme; measured here: NNMT max response; stronger effect = lower value
# [4] = biological target: Phenylethanolamine N-methyltransferase (Homo sapiens) (UniProt P11086); settings: MTase-Glo luminescence, SAH detection, recombinant enzyme; measured here: PNMT max response; stronger effect = lower value
# Potency is the fitted concentration of half-maximal effect.
# Chain of Phenylethanolamine N-methyltransferase (Homo sapiens) (P11086 whole entry, looked up): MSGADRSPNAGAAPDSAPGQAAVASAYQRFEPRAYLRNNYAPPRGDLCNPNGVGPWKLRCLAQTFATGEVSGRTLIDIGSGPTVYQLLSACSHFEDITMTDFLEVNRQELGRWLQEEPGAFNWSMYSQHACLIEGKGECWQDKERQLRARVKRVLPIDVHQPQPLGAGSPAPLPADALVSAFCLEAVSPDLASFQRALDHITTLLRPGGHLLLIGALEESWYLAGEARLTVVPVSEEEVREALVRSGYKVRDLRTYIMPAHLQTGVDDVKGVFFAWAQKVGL
# Chain of Nicotinamide N-methyltransferase (Homo sapiens) (P40261 whole entry, looked up): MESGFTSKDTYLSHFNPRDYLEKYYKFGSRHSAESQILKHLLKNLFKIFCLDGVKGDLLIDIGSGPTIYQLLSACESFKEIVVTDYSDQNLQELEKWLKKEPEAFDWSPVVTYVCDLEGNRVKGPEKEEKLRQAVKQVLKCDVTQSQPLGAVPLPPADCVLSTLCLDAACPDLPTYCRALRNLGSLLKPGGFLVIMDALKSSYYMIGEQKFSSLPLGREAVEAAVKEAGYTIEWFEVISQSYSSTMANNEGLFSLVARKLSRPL
# Chain of Catechol O-methyltransferase (Homo sapiens) (P21964 whole entry, looked up): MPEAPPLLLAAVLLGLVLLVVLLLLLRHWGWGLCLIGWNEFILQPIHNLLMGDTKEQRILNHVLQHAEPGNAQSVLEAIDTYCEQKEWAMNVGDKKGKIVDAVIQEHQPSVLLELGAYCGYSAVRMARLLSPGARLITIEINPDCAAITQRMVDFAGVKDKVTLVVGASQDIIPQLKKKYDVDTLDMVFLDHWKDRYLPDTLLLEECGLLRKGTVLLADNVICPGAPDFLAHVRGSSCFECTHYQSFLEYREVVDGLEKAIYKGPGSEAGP
Structure (SMILES),activity [1],"activity change, negative = inhibition [2]",activity [3],activity [4],Potency [2]
Cc1cnc(C2CC2)n1C1CCCN(Cc2ccccc2)C1 (stereo not given),3.04%,5.24%,-1.39%,0.832%,–
Cc1c(OCc2ccc(C(=O)O)o2)ccc2c(-c3ccccc3)cc(=O)oc12,-33.2%,–,-34.7%,-33.9%,24.1 µM (active)
O=C(NCc1cccc(Cl)c1)c1cnc2c(c1)N(C(=O)Cc1ccc(O)cc1)CCC2,-2.5%,-3.31% [at 85.7 µM],-5.79%,-1%,–
O=C(Nc1ccccc1)c1cnc2c(c1)N(C(=O)Cc1ccc(O)cc1)CCC2,-2.13%,-4.86% [at 85.7 µM],-4.08%,-3.63%,–
CCCC1c2cccn2CCN1C(=O)Nc1cccc(Cl)c1C (stereo not given),-7.65%,-4.33%,-16%,-8.29%,–
CCc1cc2c(cc3n2CC(C)(C(=O)NC2CCC(C)CC2)N(C(C)CCc2ccco2)C3=O)s1 (stereo not given),-10.7%,-18.6%,-6.06%,-12.3%,–
C1=C(c2nc(-c3ccncc3)cc3c2ccn3Cc2cccnc2)CCOC1,-19%,-9.57% [at 85.7 µM],-8.71%,-24.5%,–
CCN1CCN(c2nc3c(S(=O)(=O)c4ccc(C)cc4)nnn3c3ccccc23)CC1,-6.68%,-2.1%,-16.7%,-10.8%,–
CCCC1c2cccn2CCN1C(=O)Nc1ccccc1Cl (stereo not given),2%,–,-4.51%,1.09%,inactive
O=C(CCc1nnc2n(Cc3ccccc3Cl)c(=O)c3ccccc3n12)NCCc1c[nH]c2ccccc12,4.12%,0%,-2.9%,-5.42%,–
CCN(CC)c1cc(CCC(=O)N2CCN(c3cccc(OC)c3)CC2)ccn1,-2.67%,5.52%,1.73%,-3.99%,–
CN(C)CCNC(=O)c1ccnc(-c2nnc3ccc(N(C)c4ccccc4)nn23)c1,-5.96%,-11.8% [at 85.7 µM],-14.4%,-6.46%,–
COc1ccc(OC)c2c1cc1n2CC(C)(C(=O)NC2CCCCCC2)N(Cc2ccccn2)C1=O (stereo not given),3.33%,–,-20.5%,-2.24%,inactive
CC(C)Cn1c(=O)c2ccccc2n2c(CCC(=O)N3CCN(c4ccccc4F)CC3)nnc12,2.07%,0%,-58.2%,-8.56%,–
CC1CCN(CCCNC(=O)CCc2nnc3n(Cc4ccc(Cl)cc4)c(=O)c4ccccc4n23)CC1,-7.96%,-1.55%,-19%,-5.13%,–
CCNc1nccc(N2CCC(CC(=O)N3CCN(c4ccccc4F)CC3)CC2)n1,6.4%,4.58%,2.88%,5.27%,–
O=C(CCC[C@@H]1[C@H]2CCCN3CCC[C@@H](CN1Cc1ccccc1)[C@@H]23)Nc1cccnc1,-3.16%,-5.99%,-11.8%,-2.62%,–
COc1ccc(-c2n[nH]n3c2nc(=O)c2ccc(C(=O)NCc4ccc(OC)c(OC)c4)cc23)cc1,-3.17%,0.217%,0.962%,0.793%,–
CN1CCN(c2ncnc3sc4c(c23)CCNC4)CC1,-1.43%,0.536%,-71.2%,-15%,–
COc1ccc(-c2nnc3n(CCc4ccccc4)c(=O)c4ccccc4n23)c(OC)c1,-4.93%,-5.05%,-9.89%,-5.15%,–
CC[C@H](C)NC(=O)c1sc(=S)n2c1[nH]c(=O)c1cc(Cl)ccc12,-75.3%,–,-78.5%,-77%,24.1 µM (active)
COc1ccc(CN2C[C@@H](CO)[C@H](c3ccncc3)C2)c(OC)c1,7.35%,7.27%,-21.3%,8.2%,–
C[C@H]1CN(C(=O)Nc2ccc(F)cc2F)C[C@@H]1c1nc(-c2ccccc2)no1,6.81%,–,-92.4%,9.33%,0.769 µM (active)
CCCC1c2cccn2CCN1C(=O)Nc1ccccc1Br (stereo not given),-6.73%,-3.12%,-13.8%,-7.98%,–
Cc1noc2c(N3CCOCC3)cc(-c3cccs3)nc12,-4.75%,2.07% [at 85.7 µM],-22.1%,-11.9%,–
O=C(Cn1ccc2cc(S(=O)(=O)N3CCCCC3)ccc21)NCCCN1CCCCC1,-5.54%,-0.43%,-8.24%,-7.19%,–
O=C1c2ccccc2C(=O)c2cc(S(=O)(=O)Nc3ccc(Br)cc3)ccc21,0.0189%,-0.0818%,-13.8%,-18.5%,–
COCCCNC(=O)c1cnc2n[nH]c(-c3ccccc3)c2n1,-62.1%,–,-64.3%,-75.1%,39.3 µM (active)
CCCCCNC(=O)c1sc(=S)n2c1[nH]c(=O)c1ccc(C(=O)OC)cc12,-39.2%,–,-59.4%,-27%,30.4 µM (active)
O=C(CCc1nnc2n(Cc3ccc(Cl)cc3)c(=O)c3ccccc3n12)N1CCC(N2CCCCC2)CC1,-4.51%,-0.992%,-21.6%,0.847%,–
